# Assay results as given in PubChem BioAssay.
# Activity calls are given as the source filed them.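 How the source made its calls: active means NADPH fluorescence slope more negative than the mean of all samples by about 3 SD, 99.7% confidence; inactive means the rest.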
# Target: Voltage-gated potassium channel subunit beta-2 (Rattus norvegicus) (UniProt P62483)
# Experiment: KvBeta positive modulators, primary screen, biochemical, NADPH fluorescence (AID 623);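 further: fluorescence intensity change per second fitted from 20 to 320 s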
# Details: Recombinant KvBeta, NADPH fluorescence decrease slope, 10 min; at 10 µM; active compounds read low
# Sequence of Voltage-gated potassium channel subunit beta-2 (Rattus norvegicus) (P62483 whole entry, looked up): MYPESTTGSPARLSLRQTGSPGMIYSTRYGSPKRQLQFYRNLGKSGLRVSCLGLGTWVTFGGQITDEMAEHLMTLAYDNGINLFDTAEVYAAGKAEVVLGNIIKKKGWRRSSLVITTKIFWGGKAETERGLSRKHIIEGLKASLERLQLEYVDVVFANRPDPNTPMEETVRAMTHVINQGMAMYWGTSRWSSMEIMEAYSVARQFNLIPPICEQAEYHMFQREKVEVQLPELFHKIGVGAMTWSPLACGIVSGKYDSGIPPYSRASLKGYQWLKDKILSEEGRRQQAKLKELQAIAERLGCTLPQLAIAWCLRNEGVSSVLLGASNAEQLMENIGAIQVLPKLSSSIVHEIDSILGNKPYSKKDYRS
row,SMILES,NADPH fluorescence slope
1,COc1cccc2cc(C(=O)Nc3cccnc3N3CCOCC3)c(=O)oc12,1.5e-05 (inactive)
2,CN(c1ccccc1)S(=O)(=O)c1cc(C(=O)N2CCN(c3ccccn3)CC2)ccc1Cl,-6e-05 (inactive)
3,COc1cc(OC)c(C(=O)Nc2ccc(N(C)C)cc2)cc1OC,-4.1e-05 (inactive)
4,Cc1ccc(C(=O)C2COC(=O)C2)cc1 (stereo not given),-2.8e-05 (inactive)
5,COc1cccc(CNc2cccc3cccnc23)c1O,-7.6e-05 (inactive)
6,O=c1c2cn[nH]c2nc(SCc2ccc3c(c2)OCCO3)n1-c1ccccc1,1.3e-05 (inactive)
7,CCOC(=O)c1cc(-c2ccc(Cl)s2)nc2c1c(C)nn2C,-1.5e-05 (inactive)
8,Cc1ccc(-c2ccc(/C=N/n3cnnc3)o2)cc1Cl,-1.9e-05 (inactive)
9,Cc1cc(C)nc(N2CCC(C(=O)NCc3cccc(C(F)(F)F)c3)CC2)n1,-4.8e-06 (inactive)
10,O=C(CN1C(=O)COc2ccccc21)NCCCN1CCc2ccccc2C1,1.2e-05 (inactive)
11,O=C(CCn1c(=O)sc2ccccc21)NC1=NCCS1,8e-05 (inactive)
12,Cc1ccccc1NC(=O)N1C2CCCC1CC(NC(=O)C1CC1)C2 (stereo not given),8.6e-05 (inactive)
13,C=C(C)CSc1nnc(-c2cccc(S(=O)(=O)N(C)C)c2)n1-c1cc(OC)ccc1OC,4e-05 (inactive)
14,C=CCn1c(=O)/c(=C/c2ccc(O)cc2)s/c1=C(/C#N)c1nnc2n1CCCCC2,-4.5e-05 (inactive)
15,O=C(CSc1nnnn1Cc1ccccc1)Nc1ccc2c(c1)OCO2,-9.5e-06 (inactive)
